Among the data in publication PMC5700166 are binding signal values, retold here.

Holding throughout (assay): protein-binding microarray (PBM); PBM: ~300 nM protein, 6 mM HEPES pH 7.8, 80 mM KCl, 0.5 mM EDTA, 0.5 mM EGTA, 6% glycerol, 35 ng/ul poly-dIdC, 1% milk, 1 h, room temperature; Ap Aiptasia and Nv Nematostella (sea anemones) / Co Capsaspora / Aq Amphimedon (sponge) / Dm Drosophila / Hu human; RHD is the Rel homology domain; high values mean tight binding
What all share (details): dsDNA, one strand shown

Assay [1] concerns the target T1, GST-Ap-NF-kB RHD (Exaiptasia pallida (Aiptasia), UniProt A0A913YAJ5 2-422).
T1 sequence: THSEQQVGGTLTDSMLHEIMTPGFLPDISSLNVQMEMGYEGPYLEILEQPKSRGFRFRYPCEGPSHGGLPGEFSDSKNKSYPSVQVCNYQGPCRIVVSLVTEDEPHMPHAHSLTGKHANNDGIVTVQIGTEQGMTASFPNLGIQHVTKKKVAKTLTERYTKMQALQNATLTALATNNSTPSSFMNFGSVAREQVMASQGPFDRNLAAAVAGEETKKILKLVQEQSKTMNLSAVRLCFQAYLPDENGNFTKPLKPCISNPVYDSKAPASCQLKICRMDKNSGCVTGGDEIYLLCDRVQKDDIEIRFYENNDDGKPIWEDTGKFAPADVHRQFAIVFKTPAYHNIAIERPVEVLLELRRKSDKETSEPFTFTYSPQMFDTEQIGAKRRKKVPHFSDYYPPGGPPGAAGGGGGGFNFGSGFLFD

Assay [2] addresses T2, GST-Nv-NF-kB (Cys allele) (Nematostella vectensis, UniProt E5G601 2-411).
T2 sequence: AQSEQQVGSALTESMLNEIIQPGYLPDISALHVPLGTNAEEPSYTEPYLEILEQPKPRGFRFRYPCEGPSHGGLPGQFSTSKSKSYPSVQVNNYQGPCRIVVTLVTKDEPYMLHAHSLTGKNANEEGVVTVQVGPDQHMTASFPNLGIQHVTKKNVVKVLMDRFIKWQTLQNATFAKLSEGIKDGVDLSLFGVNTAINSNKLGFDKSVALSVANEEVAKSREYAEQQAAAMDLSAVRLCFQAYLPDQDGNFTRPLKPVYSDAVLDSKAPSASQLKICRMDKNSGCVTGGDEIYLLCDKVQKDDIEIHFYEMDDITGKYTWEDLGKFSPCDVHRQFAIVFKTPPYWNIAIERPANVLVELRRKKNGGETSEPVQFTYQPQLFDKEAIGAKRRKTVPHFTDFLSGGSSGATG

Assay [3] addresses T3, GST-Co-NF-kB (Capsaspora owczarzaki, UniProt F1ARL5 200-546).
T3 sequence: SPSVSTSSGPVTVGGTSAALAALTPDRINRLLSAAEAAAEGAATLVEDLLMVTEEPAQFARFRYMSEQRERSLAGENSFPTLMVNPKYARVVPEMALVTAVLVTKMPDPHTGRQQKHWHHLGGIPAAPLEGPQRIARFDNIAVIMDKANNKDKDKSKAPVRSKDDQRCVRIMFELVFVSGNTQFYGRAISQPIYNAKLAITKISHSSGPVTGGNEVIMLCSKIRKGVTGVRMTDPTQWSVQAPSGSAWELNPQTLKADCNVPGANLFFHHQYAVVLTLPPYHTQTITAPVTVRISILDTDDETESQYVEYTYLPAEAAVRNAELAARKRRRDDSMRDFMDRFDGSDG

For assay [4], the target named is T4, GST-Dm-Relish (Drosophila melanogaster, UniProt Q94527 99-473).
T4 sequence: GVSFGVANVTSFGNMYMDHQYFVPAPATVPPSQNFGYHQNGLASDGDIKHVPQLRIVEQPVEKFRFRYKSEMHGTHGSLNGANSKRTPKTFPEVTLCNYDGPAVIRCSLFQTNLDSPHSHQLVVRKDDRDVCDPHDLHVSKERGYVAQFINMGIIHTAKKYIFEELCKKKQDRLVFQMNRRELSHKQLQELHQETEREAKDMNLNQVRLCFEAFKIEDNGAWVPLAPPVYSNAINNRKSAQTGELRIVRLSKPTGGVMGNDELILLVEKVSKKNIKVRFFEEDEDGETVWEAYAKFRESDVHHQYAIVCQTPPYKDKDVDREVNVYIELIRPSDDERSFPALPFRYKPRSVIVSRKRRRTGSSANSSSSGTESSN

Assay [5] concerns the target T5, GST-Aq-NF-kB (Amphimedon queenslandica, UniProt A9Y5G7 2-389).
T5 sequence: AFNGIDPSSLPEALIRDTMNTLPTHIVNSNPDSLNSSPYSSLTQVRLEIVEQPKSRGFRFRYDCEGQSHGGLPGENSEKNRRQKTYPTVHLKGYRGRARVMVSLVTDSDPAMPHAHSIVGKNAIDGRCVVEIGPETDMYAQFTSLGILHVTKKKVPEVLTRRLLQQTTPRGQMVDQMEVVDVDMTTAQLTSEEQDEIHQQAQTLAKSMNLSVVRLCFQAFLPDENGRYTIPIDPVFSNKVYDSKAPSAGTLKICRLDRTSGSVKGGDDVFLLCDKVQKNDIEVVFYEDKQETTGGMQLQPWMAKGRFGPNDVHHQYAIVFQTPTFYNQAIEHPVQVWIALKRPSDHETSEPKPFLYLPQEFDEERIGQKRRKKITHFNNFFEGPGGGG

On to “CCGATTAACATCAGGGGACTATATGATGTTAATCGGGTCTTGATTCGCTTGACGCTGCTG”, for which the binding signal in assay [1] is 5.4 z-score; in assay [2] it was 4.97 z-score; in assay [3], 2.59 z-score; in assay [4], 2.85 z-score; in assay [5], 4.61 z-score.

As to “CCGATTAACATCACATTATCCCCTGATGTTAATCGGGTCTTGATTCGCTTGACGCTGCTG”, the binding signal in assay [1] is 4.81 z-score; in assay [2], 5.05 z-score; in assay [3], 4.75 z-score; in assay [4], 2.4 z-score; in assay [5], 3.81 z-score.

Regarding “CCGATTAACATCAGGAAACACCCTGATGTTAATCGGGTCTTGATTCGCTTGACGCTGCTG”, the binding signal in assay [1] was 3.05 z-score; in assay [2], 2.79 z-score; in assay [3], 1.1 z-score; in assay [4], 4.19 z-score; in assay [5] it was 6.01 z-score.

For “CCGATTAACATCAAGAGACCCCCTGATGTTAATCGGGTCTTGATTCGCTTGACGCTGCTG”, the binding signal in assay [1] came to 5.03 z-score; in assay [2], 2.88 z-score; in assay [3] it was 2.08 z-score; in assay [4], 3.99 z-score; in assay [5], 3.76 z-score.

On to “CCGATTAACATCAAATTTTCCCATGATGTTAATCGGGTCTTGATTCGCTTGACGCTGCTG”, for which the binding signal in assay [1] came out at 3.65 z-score; in assay [2], 5.18 z-score; in assay [3], 5.19 z-score; in assay [4], 1.94 z-score; in assay [5], 4.45 z-score.

In the case of “CCGATTAACATCAGGCTTTTCCCTGATGTTAATCGGGTCTTGATTCGCTTGACGCTGCTG”, the binding signal in assay [1] amounted to 2.62 z-score; in assay [2] it was 4.54 z-score; in assay [3] it was 2.51 z-score; in assay [4] it was 2.3 z-score; in assay [5], 6.49 z-score.

With “CCGATTAACATCAGACCTTCCCCTGATGTTAATCGGGTCTTGATTCGCTTGACGCTGCTG”, the binding signal in assay [1] came to 4.8 z-score; in assay [2], 4.93 z-score; in assay [3], 4.12 z-score; in assay [4], 4.54 z-score; in assay [5] it was 5.13 z-score.

In the case of “CCGATTAACATCAGGGAATTAACTGATGTTAATCGGGTCTTGATTCGCTTGACGCTGCTG”, the binding signal came to 2.83 z-score in assay [1]; 4.33 z-score in assay [2]; 2.63 z-score in assay [3]; 4.07 z-score in assay [4]; 5.19 z-score in assay [5].

Regarding “CCGATTAACATCAAGCACCCCCTTGATGTTAATCGGGTCTTGATTCGCTTGACGCTGCTG”, the binding signal turned out to be 4.4 z-score in assay [1]; 3.21 z-score in assay [2]; 1.76 z-score in assay [3]; 2.85 z-score in assay [4]; 4.66 z-score in assay [5].

“CCGATTAACATCAACATCCCCCCTGATGTTAATCGGGTCTTGATTCGCTTGACGCTGCTG”: the binding signal was 5.64 z-score in assay [1]; 5.25 z-score in assay [2]; 5.48 z-score in assay [3]; 5.72 z-score in assay [4]; 5.23 z-score in assay [5].

Regarding “CCGATTAACATCAGGGAACGCCCTGATGTTAATCGGGTCTTGATTCGCTTGACGCTGCTG”, the binding signal in assay [1] stood at 2.68 z-score; in assay [2], 2.74 z-score; in assay [3], 1.21 z-score; in assay [4] it was 4.32 z-score; in assay [5], 5.25 z-score.

For “CCGATTAACATCAGAAATCTCCCTGATGTTAATCGGGTCTTGATTCGCTTGACGCTGCTG”, the binding signal came out at 3.4 z-score in assay [1]; 5.21 z-score in assay [2]; 2.43 z-score in assay [3]; 1.79 z-score in assay [4]; 5.79 z-score in assay [5].

Turning to “CCGATTAACATCAGGGGGAGAGATGATGTTAATCGGGTCTTGATTCGCTTGACGCTGCTG”, the binding signal in assay [1] came out at 3.84 z-score; in assay [2], 3.66 z-score; in assay [3], 5.69 z-score; in assay [4] it was 1.45 z-score; in assay [5], 3.54 z-score.

On to “CCGATTAACATCAGGGATCACCCTGATGTTAATCGGGTCTTGATTCGCTTGACGCTGCTG”, for which the binding signal in assay [1] amounted to 3.86 z-score; in assay [2], 2.9 z-score; in assay [3] it was 1.02 z-score; in assay [4] it was 6.12 z-score; in assay [5] it was 5.65 z-score.
